# Measurements as given in PubChem BioAssay (NCI).
# The panel holds about 79,000 compounds, 15% with a hit somewhere; the sample as a whole holds those more often. Unmarked numbers belong to inactive results. Calls of active or inactive are those of the source. Cut-off read from the data, not from the text of the source: active = growth inhibition above about 70%; inactive = the rest.
# Assay: NCI Yeast Anticancer Drug Screen. Data for the rad18 strain (AID 177)
# Conditions: S. cerevisiae rad18 mutant growth inhibition, active compounds read high
# Experimental: Growth inhibition of yeast strains with defined genetic alterations is measured as a screen for potential anti-cancer activity. Selected strains with alterations in DNA damage repair or cell cycle control were exposed to compounds and growth inhibition was measured relative to vehicle treated controls. The strain used in this assay is rad18
SMILES,growth inhibition (at 1.2 µM) [%],growth inhibition (at 3.7 µM) [%],growth inhibition (at 11.0 µM) [%],growth inhibition (at 33.0 µM),growth inhibition (at 100.0 µM)
CC(C)OC(=O)c1ccc(CCc2cc(O)c(Br)cc2O)cc1,20,24,59,96% (active),93% (active)
O=C(O)CNC(=S)Nc1ccccc1,-56,-17,-21,53%,82% (active)
Cc1ccc(Sc2ccccc2N)cc1,-16,-13,-21,12%,98% (active)
CCCCCOC(=S)SC(=O)OCC,-5,5,33,90% (active),98% (active)
O=P(NC1CCCCC1)(OCc1ccccc1)OCc1ccccc1,-1,3,13,26%,28%
Cc1ccc(NC(c2ccccc2)c2ccc3cccnc3c2O)cc1 (stereo not given),-15,3,-10,-2%,-12%
CCCCCCCCCCCC(O)S(=O)(=O)O (stereo not given),1,1,-2,-1%,90% (active)
O=C(C[n+]1ccc2ccccc2c1)c1ccc2ccccc2c1,-21,-24,-15,-3%,99% (active)
